Results as given in publication PMC4336329 (PLoS ONE, 2015).
Hit rate of the full screen: of about 310,000 compounds, about 2,200 (0.71%) showed an effect of 50% or more. The effect is printed as a negative number. The full list was thinned out, with strong results kept by preference.

Target: human ether-à-go-go-related gene (hERG) potassium channel (human, UniProt Q12809)
Test: primary screen, population patch clamp on CHO cells stably expressing hERG; higher = less effect of the substance
Experimental: Briefly, Chinese hamster ovary (CHO) cells stably expressing the hERG channel were dislodged from tissue culture flasks and dispensed into PPC plates. […] During the recording, background leak currents were estimated by a 100 ms step to -80 mV from an initial holding potential of -70 mV and subtracted from the subsequent current measurement. The campaign was conducted in two phases using slight differences in recording protocol. In the first phase, the initial voltage pulse used a 100 ms step to -30 mV from a holding potential of -70 mV, a 2 s conditioning step to +25 mV, and a 2 s test step to -30 mV. During the second phase of the screen, the potential during the conditioning step was raised to +45 mV. In both phases of the campaign, a secondary voltage pulse was applied using the same parameters as the second phase initial pulse. The initial and secondary pulses were applied in the absence of compound, and upon application of 1 μM and 10 μM test concentrations. Small molecule effects on hERG current density were quantified by […].

Sequence of human ether-à-go-go-related gene (hERG) potassium channel (Q12809 whole entry, looked up): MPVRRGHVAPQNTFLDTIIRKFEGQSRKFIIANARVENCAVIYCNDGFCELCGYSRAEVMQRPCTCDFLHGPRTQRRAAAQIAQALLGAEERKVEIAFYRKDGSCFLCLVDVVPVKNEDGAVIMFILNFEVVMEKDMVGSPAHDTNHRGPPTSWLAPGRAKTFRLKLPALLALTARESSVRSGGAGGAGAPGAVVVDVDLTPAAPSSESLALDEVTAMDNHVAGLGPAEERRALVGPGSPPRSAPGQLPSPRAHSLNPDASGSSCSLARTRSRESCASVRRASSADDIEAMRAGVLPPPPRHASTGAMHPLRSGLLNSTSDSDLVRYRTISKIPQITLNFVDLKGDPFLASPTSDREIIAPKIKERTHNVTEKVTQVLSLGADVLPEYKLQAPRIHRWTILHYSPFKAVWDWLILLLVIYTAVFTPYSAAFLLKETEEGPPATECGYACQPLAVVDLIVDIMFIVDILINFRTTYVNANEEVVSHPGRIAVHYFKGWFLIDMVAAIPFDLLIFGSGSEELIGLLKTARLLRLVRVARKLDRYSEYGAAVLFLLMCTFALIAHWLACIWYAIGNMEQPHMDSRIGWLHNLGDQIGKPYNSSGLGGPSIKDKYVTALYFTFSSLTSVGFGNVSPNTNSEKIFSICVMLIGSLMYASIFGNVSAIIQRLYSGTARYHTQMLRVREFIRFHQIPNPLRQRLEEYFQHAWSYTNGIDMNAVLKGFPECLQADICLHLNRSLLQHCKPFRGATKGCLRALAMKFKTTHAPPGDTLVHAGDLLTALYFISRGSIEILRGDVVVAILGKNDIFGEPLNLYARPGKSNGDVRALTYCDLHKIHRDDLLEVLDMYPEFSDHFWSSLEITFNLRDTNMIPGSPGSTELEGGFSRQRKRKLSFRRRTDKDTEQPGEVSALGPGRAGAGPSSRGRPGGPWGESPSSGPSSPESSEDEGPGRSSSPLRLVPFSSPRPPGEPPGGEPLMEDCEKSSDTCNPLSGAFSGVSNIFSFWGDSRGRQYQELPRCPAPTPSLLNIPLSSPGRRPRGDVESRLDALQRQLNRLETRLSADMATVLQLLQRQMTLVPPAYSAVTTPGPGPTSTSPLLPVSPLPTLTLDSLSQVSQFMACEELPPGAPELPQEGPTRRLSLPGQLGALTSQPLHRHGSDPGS

In order of rising “hERG current change (%, negative = inhibition) at 1uM” value:
1. O=C(CN1CCN(CCO)CC1)Nc1ccc(Cl)cc1C(=O)c1ccccc1  -80.7%
2. COc1ccc(-c2cc3ccccc3n2CC(O)CN2CCCCC2)cc1.O=C(O)C(=O)O (stereo not shown)  -74.6%
3. CCC(=O)c1ccc(N2CCN(C(=O)COc3ccc(F)cc3)CC2)c(F)c1  -71.3%
4. CC(=O)c1ccc(N2CCN(C(=O)COc3ccc(F)cc3)CC2)c(F)c1  -62.7%
5. N#Cc1ccc(C2=CC(=O)C[C@H](c3ccc(F)cc3)C2)cc1  -61.4%
6. O=C(COc1ccc(-n2cnnn2)cc1)N1CCN(c2ccc(F)cc2)CC1  -60.3%
7. Cc1cccc(OCC(O)Cn2c(=N)n(CCN3CCCCC3)c3ccccc32)c1.Cl (stereo not shown)  -59.8%
8. CCOc1ccc(C(O)Cn2c(=N)n(CCN3CCCCC3)c3ccccc32)cc1.Cl (stereo not shown)  -56%
9. O=C(c1cccc(S(=O)(=O)N2CCOCC2)c1)N(Cc1ccc(F)cc1)Cc1ccco1  -55.2%
10. N#Cc1ccc(C2=CC(=O)C[C@H](c3ccc(Cl)cc3)C2)cc1  -51.9%
11. COc1ccc(OCC(O)Cn2c(=N)n(CCN3CCCCC3)c3ccccc32)cc1.Cl (stereo not shown)  -51.2%
12. COc1ccc(-c2cc3ccccc3n2CC(O)CN2CCC(C)CC2)cc1.O=C(O)C(=O)O (stereo not shown)  -49.8%
13. O=C(CCN1CCCCC1)Nc1ccc(Cl)cc1C(=O)c1ccccc1  -42.9%
14. CCN(CC(=O)NCc1cccs1)C(=O)/C=C/c1cccc(Br)c1  -42.3%
15. CC(=O)c1cc(F)c(N2CCN(C(=O)COc3ccc(F)cc3)CC2)cc1C  -38.2%
16. Cl.N=c1n(CCN2CCCCC2)c2ccccc2n1CC(O)COc1ccccc1 (stereo not shown)  -32.7%
17. Cc1ccc(OCC(O)Cn2c(=N)n(CCN3CCCCC3)c3ccccc32)cc1.Cl (stereo not shown)  -30.1%
18. O=C(COc1ccc(F)cc1)Nc1ccc(-n2cnnn2)cc1  -27.2%
19. Cc1ccccc1OCC(O)Cn1c(=N)n(CCN2CCOCC2)c2ccccc21.Cl (stereo not shown)  -25.3%
20. CCC(=O)c1ccc(N2CCN(C(=O)COc3ccccc3F)CC2)c(F)c1  -19.1%
21. CCCn1c(SCC(=O)Nc2ccccc2OC)nnc1-c1ccco1  -18.2%
22. CCCn1c(=N)n(CC(O)c2ccc(C)cc2)c2ccccc21.Cl (stereo not shown)  -14.9%
23. CN(C)S(=O)(=O)c1cccc(C(=O)N(Cc2ccc(F)cc2)Cc2ccco2)c1  -14.6%
24. CC(=O)c1ccc(N2CCN(C(=O)COc3ccccc3F)CC2)c(F)c1  -11.1%
25. CCC(=O)c1ccc(N2CCN(C(=O)c3ccc(F)cc3)CC2)c(F)c1  -10.2%
26. Cc1cccc(OCC(O)Cn2c(=N)n(CCN3CCOCC3)c3ccccc32)c1.Cl (stereo not shown)  -8.29%
27. CC(C)Cn1c(CN(C)Cc2ccccc2)nc2c1c(=O)n(C)c(=O)n2C  -6.95%
28. O=C(c1cccc(S(=O)(=O)N2CCOCC2)c1)N(Cc1ccco1)Cc1cccs1  -6.4%
29. O=C(COc1ccc(-n2cnnn2)cc1)NCCc1ccc(F)cc1  -5.74%
30. Cl.N=c1n(CCN2CCCCC2)c2ccccc2n1CC(O)c1ccco1 (stereo not shown)  -4.15%
31. COc1ccc(-c2cc3ccccc3n2CC(O)CN2CCOCC2)cc1 (stereo not shown)  2.37%
32. O=C1C=C(c2ccc(-c3ccccc3)cc2)C[C@@H](c2ccc(F)cc2)C1  6.09%
33. O=C(CN1C(=O)c2ccccc2C1=O)Nc1ccccc1C(=O)NC1CCCCCC1  6.73%
34. COc1ccc(S(=O)(=O)N2CCCCCC2)cc1C(=O)N(C)Cc1ccccc1F  6.9%
35. Cc1ccc2nc3c(cc2c1)c(NC(=O)C(C)(C)C)nn3CC(C)C  7.75%
36. CCCSc1nc(C)c(C(C)=O)cc1C#N  7.88%
37. COc1cccc(NC(=O)CN(C)C(=O)c2ccccc2Sc2ccccc2C#N)c1  8.02%
38. CCOc1ccc2nc(NC(=O)c3cc([N+](=O)[O-])ccc3N3CCOCC3)sc2c1  8.4%
39. CC12CCC(C(=Nc3ccc(N=C4C(=O)C5(C)CCC4C5(C)C)cc3)C1=O)C2(C)C  8.42%
40. Cc1ccc(CNC(=O)c2ccc(N3CCC4(CC3)CC(c3cccc(Br)c3)=NO4)c(NC(=O)c3cccc(C)c3)c2)cc1  8.49%
41. COc1ccc(CNC(=S)NC2CCCC2)cc1  9.23%
42. COc1ccc(NC(=O)N2CCC(CO)(CC3CCCCO3)CC2)c(OC)c1 (stereo not shown)  9.96%
43. CCC(C)NC(=O)Cn1nc(Cc2ccncc2)c2ccccc2c1=O (stereo not shown)  10.1%
44. Cc1cccc(N(C(=O)c2nsc(Cl)c2Cl)C(C(=O)NC2CCCC2)c2ccc(O)cc2)c1C (stereo not shown)  10.1%
45. Cc1ccc(C2=CC(=O)C[C@H](c3ccc(Cl)cc3)C2)cc1  10.4%
46. O=C(CN1CCCC1)Nc1ccccc1C(=O)c1ccccc1  10.5%
47. Cc1ccc(C)c(OCCC(=O)NNC(=O)c2ccccc2)c1  10.8%
48. Cn1cnc([N+](=O)[O-])c1Cl  11%
49. Cc1ccc(CNC(=O)N2CCN(c3ccc(C)cc3)CC2)cc1  14.1%
50. Cc1ccc(C2=CC(=O)C[C@H](c3ccc(F)cc3)C2)cc1  14.5%
51. O=C1C=C(c2ccc(-c3ccccc3)cc2)C[C@@H](c2ccc(Cl)cc2)C1  15.9%
52. Cc1cc(NC(=O)c2ccc3c(c2)C(=O)N(C)C3=O)no1  16.4%
53. NC(=O)c1ccc(NC(=O)CCCNC(=O)c2ccc(Cl)cc2)cc1  16.6%
54. CCC(=O)O[C@]1(C(=O)CCl)[C@@H](C)C[C@H]2[C@@H]3CCC4=CC(=O)C=C[C@]4(C)[C@@]3(F)[C@@H](O)C[C@@]21C  18%
55. COc1ccc(CN(C(=O)COc2ccccc2)c2ccccc2C(=O)O)cc1  22%
